An excerpt weighted towards active compounds, which were near 31% of everything screened.
CYP2C19 activ = human CYP2C19 activators, primary screen, biochemical, luminescence; Cytochrome P450 2C19 (Homo sapiens), P33261; recombinant CYP2C19, luciferin-H EGE luminescence; hits give high values; 0 = fully inhibited enzyme, 1 = untreated enzyme; activation factor at 5 µM; 96,000 tested, under 10 active; AID 1025, 2008;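 active means activation factor of at least 2 at 5 µM in the primary screen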;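 further: 0 = wells with 2.5 mM tranylcypromine and 1 = vehicle-only wells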
CYP2C9 inhib = blockers of cytochrome P450 2C9 activity – biochemical, luminescence, ADME assay, primary screen. inhibition, % at 5 µM. CYP2C9 Supersomes, luciferin-H conversion. P11712. 96,000 tested, 20% active;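 active means blocking of liver enzyme CYP2C9 beyond about 50% at 5 µM, limit read from the data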
PLAP act = PLAP enzyme activators, biochemical, luminescence, HTS; purified PLAP enzyme, luminescent substrate read-out; hits give high values; activation fold at 20 µM; 96,000 tested, 1.2% active; AID 696, 2007; in the data active means activation fold above about 2
Target sequence (P05187 whole entry, looked up): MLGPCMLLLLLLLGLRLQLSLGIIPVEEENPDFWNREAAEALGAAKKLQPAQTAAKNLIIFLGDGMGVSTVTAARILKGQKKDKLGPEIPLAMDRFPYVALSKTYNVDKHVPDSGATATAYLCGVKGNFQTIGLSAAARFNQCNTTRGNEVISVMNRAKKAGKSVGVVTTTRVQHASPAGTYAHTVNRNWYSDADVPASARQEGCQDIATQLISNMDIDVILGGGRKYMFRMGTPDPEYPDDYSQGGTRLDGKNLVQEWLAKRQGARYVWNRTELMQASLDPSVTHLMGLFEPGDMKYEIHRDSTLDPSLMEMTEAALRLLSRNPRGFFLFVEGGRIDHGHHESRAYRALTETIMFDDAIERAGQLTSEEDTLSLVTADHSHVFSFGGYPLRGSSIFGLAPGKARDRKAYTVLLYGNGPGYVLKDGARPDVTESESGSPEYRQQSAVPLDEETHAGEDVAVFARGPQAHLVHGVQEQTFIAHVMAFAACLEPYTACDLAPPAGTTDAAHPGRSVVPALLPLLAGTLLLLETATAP
CYP2C9 act = human CYP2C9 activators, primary screen, biochemical, luminescence. recombinant CYP2C9, luciferin-H conversion; hits give high values; factor 1 = untreated enzyme, 0 = blocked. activation factor at 5 µM. 96,000 tested, 1.4% active. AID 1024, 2008;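 active means activation factor of 2 or more for CYP2C9 at a 5 µM dose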;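 further: 0 = sulfaphenazole-blocked wells and 1 = vehicle-only wells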
CYP2C19 inhib = blockers of cytochrome P450 2C19 activity – biochemical, luminescence, ADME assay, primary screen; P33261; CYP2C19 Supersomes, luciferin-H EGE luminescence, 30 min; inhibition, % at 5 µM; 96,000 tested, 21% active; AID 778, 2007;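 active means CYP2C19 inhibition above a set limit at 5 µM in the primary screen, cut at about 50% in these data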;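 further: plate controls were negative control wells for no effect and 2.5 mM tranylcypromine positive control for full effect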
* hit, by the source's call.

O=C(NC1CCCC1)C(c1ccncc1)N(CC1CCCO1)C(=O)Cn1nnc(-c2cccs2)n1 (stereo not drawn) was read as CYP2C19 activ 0.2, CYP2C9 inhib 95*, PLAP act 1.4, CYP2C9 act 0 and CYP2C19 inhib 78*.
O=C(CSc1nnc(-c2ccccn2)n1Cc1ccccc1)Nc1ccc2c(c1)OCO2 was read as CYP2C19 activ 1, CYP2C9 inhib 15, PLAP act 1, CYP2C9 act 0.8 and CYP2C19 inhib 1.
Screening O=C(NC1CC1)C1CCN(c2ccc(S(=O)(=O)N3CCOCC3)cc2)CC1 returned CYP2C19 activ 1, CYP2C9 inhib 74*, PLAP act 1.1, CYP2C9 act 0.3 and CYP2C19 inhib -2.
For CC(=O)N1CCc2cc(S(=O)(=O)NC(C(=O)Nc3ccc4c(c3)OCCO4)C(C)C)ccc21 (stereo not drawn) the results were CYP2C19 activ 0.6, CYP2C9 inhib 52*, PLAP act 1.1, CYP2C9 act 0.5 and CYP2C19 inhib 39.
For O=C(CN(CCc1ccccc1)C(=O)CN1C(=O)COc2ccccc21)NCc1ccco1 the results were CYP2C19 activ 0.6, CYP2C9 inhib 30, PLAP act 1, CYP2C9 act 0.7 and CYP2C19 inhib 36.
`CCOC(=O)C1CCCN(S(=O)(=O)c2cn(C)c(=O)n(C)c2=O)C1` (stereo not drawn) gave CYP2C19 activ 0.2, CYP2C9 inhib 16, PLAP act 0.9, CYP2C9 act 0.8 and CYP2C19 inhib 78*.
For CC(Oc1ccc(Cl)cc1Cl)c1nc(-c2ccc(NC(=O)c3cccnc3)cc2)no1 (stereo not drawn) the results were CYP2C19 activ 0.4, CYP2C9 inhib 96*, PLAP act 1, CYP2C9 act 0 and CYP2C19 inhib 64*.
For Fc1ccccc1CNc1cc(Cl)cc(Cl)c1 the results were PLAP act 1.
For COc1ccc(COC(=O)N/N=C(\C)CC(=O)Nc2c(C)cc(C)cc2C)cc1 the results were CYP2C19 activ 1, CYP2C9 inhib 8, PLAP act 0.9, CYP2C9 act 0.9 and CYP2C19 inhib 3.
CC1=C(C(=O)Nc2ccccc2)C(c2ccncc2)C(C#N)=C(SCC(=O)Nc2ccccc2)N1 (stereo not drawn) was read as CYP2C19 activ 0.2, CYP2C9 inhib 80*, PLAP act 1, CYP2C9 act 0.2 and CYP2C19 inhib 84*.
Screening Cc1noc(C)c1CSc1nnc(-c2cc(Cl)ccc2Cl)n1N returned CYP2C19 activ 0.7, CYP2C9 inhib 25, PLAP act 1, CYP2C9 act 0.8 and CYP2C19 inhib 32.
`O=C(c1cccc(S(=O)(=O)NCCOc2ccccc2)c1)N1CCN(c2ncccn2)CC1` gave CYP2C19 activ 0.1, CYP2C9 inhib 87*, PLAP act 1.2, CYP2C9 act 0.1 and CYP2C19 inhib 87*.
`CC(C)C12CN3CC(C(C)C)(CN(C1)C3c1ccccc1O)C2=O` (stereo not drawn) gave CYP2C19 activ 0.1, CYP2C9 inhib 90*, PLAP act 1.1, CYP2C9 act 0.1 and CYP2C19 inhib 91*.
Screening CCn1c2ccccc2c2cc(/C=N/n3cn[nH]c3=S)ccc21 returned CYP2C19 activ 0.2, CYP2C9 inhib 32, PLAP act 1.2, CYP2C9 act 0.7 and CYP2C19 inhib 81*.
Screening C=CCn1c(=N)c(C(=O)OCC)cc2c(=O)n3cc(C)ccc3nc21 returned CYP2C19 activ 0.9, CYP2C9 inhib 9, PLAP act 1.2, CYP2C9 act 0.9 and CYP2C19 inhib 11.
Screening Cc1ccc2c(c1)nnn2C1CCN(CC(=O)Nc2ccc3c(c2)OCCO3)CC1 returned CYP2C19 activ 0.7, CYP2C9 inhib 50*, PLAP act 1.5, CYP2C9 act 0.5 and CYP2C19 inhib 27.
Screening CC(=O)Nc1ccc(S(=O)(=O)N2CCN(C(=O)N3CCOCC3)CC2)cc1 returned CYP2C19 activ 1.2, CYP2C9 inhib -22, PLAP act 1, CYP2C9 act 1.2 and CYP2C19 inhib -17.
C=CCc1c(C)nc(SC)nc1Nc1ccc(C(C)=O)cc1 was read as CYP2C19 activ 0.1, CYP2C9 inhib 97*, PLAP act 1.6, CYP2C9 act 0 and CYP2C19 inhib 94*.
`CN1CCN(c2nc(N3CCN(c4ccccc4)CC3)ncc2F)CC1` gave CYP2C19 activ 0.4, CYP2C9 inhib 19, PLAP act 1.2, CYP2C9 act 0.8 and CYP2C19 inhib 62*.
CCSc1nnc(-c2cccc(S(=O)(=O)N(C)C)c2)n1-c1cc(OC)ccc1OC was read as CYP2C19 activ 0.3, CYP2C9 inhib 84*, PLAP act 1.7, CYP2C9 act 0.2 and CYP2C19 inhib 70*.
